Screening results: PubChem, several laboratories
Rows were chosen to be rich in hits. Some 4.3% of all compounds tested hit in one or more screens of this group.
ADAM17 inh – ADAM17 inhibitors, primary screen, biochemical, QFRET; Disintegrin and metalloproteinase domain-containing protein 17 (Homo sapiens), P78536; recombinant ADAM17, EDANS/DABCYL FRET peptide cleavage; inhibition, % at 6.95 µM; 0.83% of 370,000 active; AID 720648, 2013;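 active = inhibition above the mean of compounds lying between control limits plus 3 SD, set per campaign, cut at about 8.5% in these data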
sPLA2-III inh – human group III sPLA2 inhibitors, primary screen, biochemical, QFRET, BODIPY PC-A2 liposome substrate; Group 3 secretory phospholipase A2 (Homo sapiens), Q9NZ20; QFRET BODIPY PC-A2 liposome hydrolysis, fluorescence; inhibition, % at 12.2 µM; 0.56% of 370,000 active;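 active = inhibition above mean plus 3 SD of compounds lying within the high and low control bounds, cut at about 19% in these data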
GRIN3A LBD mod – binders of NR3A ligand-binding domain, primary screen, biophysical, differential scanning fluorimetry, uHTS | Glutamate receptor ionotropic, NMDA 3A (GRIN3A) ligand-binding domain | NR3A LBD differential scanning fluorimetry, Tm shift; 0% = protein alone, 100% = glycine-bound protein | Tm shift relative to glycine control, % at 25 µM | 2.5% of 340,000 active;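 active = melting temperature shift of at least 10% of the positive control shift, at one fixed dose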
FAS-TE inh – FAS thioesterase domain inhibitors, primary screen, biochemical, fluorescence intensity, uHTS; Fatty acid synthase (Homo sapiens), P49327; recombinant FAS-TE, OMFH fluorogenic substrate, fluorescence endpoint; inhibition, % at 15 µM; 0.67% of 360,000 active; AID 602261, 2012;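 active = compounds whose normalised, plate-corrected inhibition of enzyme fluorescence in the single-dose primary screen is 50% or more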
ADAM10 inh – human ADAM10 inhibitors, primary screen, biochemical, QFRET, HTS. 0.62% of 370,000 active. inhibition, % at 7 µM. recombinant ADAM10, EDANS/DABCYL FRET peptide cleavage, 3 h;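 active = inhibition above a per-campaign cutoff equal to the mean of compounds falling between control-based bounds plus 3 SD, cut at about 20% in these data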
sPLA2 confirm – human group III sPLA2 inhibitors, confirmation, biochemical, QFRET, triplicate. shares compounds with sPLA2-III inh. AID 743280, 2014. inhibition, % at 12.2 µM. recombinant hGIII-sPLA2, BODIPY PC-A2 QFRET fluorescence. 34% of 2,000 active;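 active = mean inhibition across triplicates above the hit cutoff set in the earlier primary screen, cut at about 19% in these data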
535nm interf – 535nm fluorescence optical interference, confirmation, artefact control for HGIII-sPLA2 inhibitor project, biochemical, QFRET. shares compounds with sPLA2-III inh. BODIPY FL product fluorescence interference. inhibition, % at 12.2 µM. 8.5% of 2,000 active. AID 743282, 2014;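 active = average inhibition above the solvent-only control mean plus 3 SD, cut at about 6% in these data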
Hits are given with their value.

CCOC(=O)CC[C@@]1(C(=O)OCC)C[C@@H](CC(=O)N2CCOCC2)C(=O)N2CCCC=C21 was read as ADAM17 inh inactive, sPLA2-III inh inactive and ADAM10 inh inactive.
Screening CCN1C(=O)[C@H]2[C@@H](c3ccc(C)cc3)N3C(=O)N(c4cccc(C)c4)C(=O)[C@@]3(Cc3ccccc3)[C@H]2C1=O returned ADAM17 inh inactive, sPLA2-III inh inactive, GRIN3A LBD mod inactive, FAS-TE inh inactive and ADAM10 inh inactive.
CN(C)c1ccc(C(c2ccc(N(C)C)cc2)c2ccc([N+](=O)[O-])cc2)cc1 was read as ADAM17 inh inactive, sPLA2-III inh 19.6, GRIN3A LBD mod inactive, FAS-TE inh inactive, ADAM10 inh inactive, sPLA2 confirm inactive and 535nm interf 9.2.
`COC(=O)C1CN(C2CC2)CCS(=O)(=O)N1Cc1cn(Cc2ccc(Cl)cc2)nn1` (configuration not stated) gave ADAM17 inh inactive, sPLA2-III inh inactive and ADAM10 inh inactive.
For CCn1c(SCC(=O)NN=Cc2ccc(C(=O)O)cc2)nc2ccccc21 the results were ADAM17 inh inactive, sPLA2-III inh inactive and ADAM10 inh inactive.
O=C(NCc1cccnc1)c1ccccc1[N+](=O)[O-] was read as ADAM17 inh inactive, sPLA2-III inh 25, GRIN3A LBD mod inactive, FAS-TE inh inactive, ADAM10 inh inactive, sPLA2 confirm inactive and 535nm interf inactive.
For Cc1ccc(/C=N/n2c(C3CCCCC3)n[nH]c2=S)s1 the results were ADAM17 inh inactive, sPLA2-III inh 22.0, GRIN3A LBD mod inactive, FAS-TE inh inactive, ADAM10 inh inactive, sPLA2 confirm inactive and 535nm interf inactive.
`CC(=O)c1cc(-c2ccc(S(C)(=O)=O)cc2)c(=O)n2c1CCC2` gave ADAM17 inh inactive, sPLA2-III inh inactive and ADAM10 inh inactive.
CCCCOc1cc(NCc2ccccc2)c2ncn(C(C)C)c2c1 was read as ADAM17 inh inactive, sPLA2-III inh 21, GRIN3A LBD mod inactive, FAS-TE inh inactive, ADAM10 inh inactive, sPLA2 confirm inactive and 535nm interf inactive.
Screening CN(C)C(=O)OCC1COc2ccccc2O1 (configuration not stated) returned ADAM17 inh inactive, sPLA2-III inh 21.0, GRIN3A LBD mod inactive, FAS-TE inh inactive, ADAM10 inh inactive, sPLA2 confirm inactive and 535nm interf inactive.
For O=C(Nc1ccccc1)n1ccc2ccc(-c3ccc4cc[nH]c4c3)cc21 the results were ADAM17 inh inactive, sPLA2-III inh inactive and ADAM10 inh inactive.
`O=C1CN(C(=O)c2ccccc2Cl)c2ccccc2N1` gave ADAM17 inh inactive, sPLA2-III inh 20.5, GRIN3A LBD mod inactive, FAS-TE inh inactive, ADAM10 inh inactive, sPLA2 confirm inactive and 535nm interf inactive.
`S=c1[nH]nc(-c2ccccc2)c2ccccc12` gave ADAM17 inh inactive, sPLA2-III inh 20.3, GRIN3A LBD mod inactive, FAS-TE inh inactive, ADAM10 inh inactive, sPLA2 confirm 25.1 and 535nm interf inactive.
Screening COc1ccc(/C=C2\SC(=O)N(CC(=O)NNC(=O)c3ccccc3O)C2=O)cc1OC returned ADAM17 inh inactive, sPLA2-III inh 21, GRIN3A LBD mod inactive, FAS-TE inh inactive, ADAM10 inh inactive, sPLA2 confirm inactive and 535nm interf inactive.
Screening Cc1cc(C)nc(SCc2cc(=O)c(OC(=O)c3ccc(Cl)c([N+](=O)[O-])c3)co2)n1 returned ADAM17 inh inactive, sPLA2-III inh 22, GRIN3A LBD mod inactive, FAS-TE inh inactive, ADAM10 inh inactive, sPLA2 confirm inactive and 535nm interf inactive.
O=C1NN(c2ccccc2)C(=O)/C1=C/c1ccc(Sc2ccc(Cl)cc2)o1 was read as ADAM17 inh inactive, sPLA2-III inh inactive, GRIN3A LBD mod inactive, FAS-TE inh inactive and ADAM10 inh inactive.
For Nc1[nH]n(-c2ccccc2)c(=O)c1N=Nc1ccccc1 the results were ADAM17 inh inactive, sPLA2-III inh 23.0, GRIN3A LBD mod inactive, FAS-TE inh inactive, ADAM10 inh inactive, sPLA2 confirm 33.3 and 535nm interf 6.3.
`CCn1c(Cc2cccs2)nnc1SCC(=O)Nc1ccc(Cl)cc1C` gave ADAM17 inh inactive, sPLA2-III inh inactive and ADAM10 inh inactive.
Screening CCCCCCN1CCN(C2CN(Cc3cn(CCCC(=O)OC)nn3)S(=O)(=O)C2)CC1 (configuration not stated) returned ADAM17 inh inactive, sPLA2-III inh 21, FAS-TE inh inactive, ADAM10 inh inactive, sPLA2 confirm inactive and 535nm interf inactive.
Screening CC(C)NC(=O)N[C@@H]1C[C@@H]2O[C@@H](CO)CC[C@@H]2O[C@@H]1CCc1ccc(-c2ccccc2F)cc1 returned ADAM17 inh inactive, sPLA2-III inh inactive and ADAM10 inh inactive.
Cc1cccc(-c2nnn3c2nc(NCCc2ccc(S(N)(=O)=O)cc2)c2ccccc23)c1 was read as ADAM17 inh inactive, sPLA2-III inh 21.8, GRIN3A LBD mod 32.7, FAS-TE inh inactive, ADAM10 inh inactive, sPLA2 confirm inactive and 535nm interf inactive.
Screening CS(=O)(=O)N1CCCC(C(=O)NCc2cccs2)C1 (configuration not stated) returned ADAM17 inh inactive, sPLA2-III inh 20, GRIN3A LBD mod inactive, FAS-TE inh inactive, ADAM10 inh inactive, sPLA2 confirm inactive and 535nm interf inactive.
NS(=O)(=O)c1ccc(N2N=C(c3ccccc3)CC2c2ccc(F)cc2)cc1 (configuration not stated) was read as ADAM17 inh inactive, sPLA2-III inh inactive, GRIN3A LBD mod inactive, FAS-TE inh inactive and ADAM10 inh inactive.
For Clc1ccc2c(NCc3ccccn3)ccnc2c1 the results were ADAM17 inh inactive, sPLA2-III inh inactive, GRIN3A LBD mod inactive, FAS-TE inh inactive and ADAM10 inh inactive.
Screening Cc1cccc(NC2=C(NC(=O)c3ccccc3)C(=O)c3ccccc3C2=O)c1 returned ADAM17 inh inactive, sPLA2-III inh 24, GRIN3A LBD mod 19, FAS-TE inh inactive, ADAM10 inh inactive, sPLA2 confirm 23 and 535nm interf inactive.
For O=S(=O)(c1cccc(C(F)(F)F)c1)N1CCN(C(=S)NC2CC2)CC1 the results were ADAM17 inh inactive, sPLA2-III inh 22, GRIN3A LBD mod inactive, FAS-TE inh inactive, ADAM10 inh inactive, sPLA2 confirm inactive and 535nm interf inactive.
`CS/C(N)=N/N=C/c1cc(Br)cc(Br)c1O` gave ADAM17 inh inactive, sPLA2-III inh 38.0, GRIN3A LBD mod inactive, FAS-TE inh inactive, ADAM10 inh inactive, sPLA2 confirm 34.0 and 535nm interf 6.8.
